This passage reports Potency results from PubChem BioAssay (NCATS).

The nature of assay [1]: qHTS of pediatric cancer cell lines to identify multiple opportunities for drug repurposing: Primary screen for control Hh wild type fibroblast cells (AID 1347106). Also: nearly all actives have a fitted effect of over 55% in size. Also: potency is read from the fitted curve at half-maximal effect. The method in brief:
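Viability after 48 h compound treatment at 37C, 500-1,000 cells/well, read as ATP luminescence with CellTiter-Glo. Primary screens used 11-point (MIPE, 0.78 nM-46 µM) or 8-point (NPC, 0.59 nM-46 µM) final concentrations; follow-up screens used 11-point dilutions.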
For orientation: In qHTS, concentration-response curves come from the screen itself.

Assay [2] is described as follows: qHTS of pediatric cancer cell lines to identify multiple opportunities for drug repurposing: Primary screen for Rh30 cells (AID 1347107). Also: series mostly up to about 46 µM; nearly all actives have a fitted effect of over 75% in size. The method in brief:
(§1)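 Cells (500-1,000/well) rested 5 h, then received compounds for 48 h; metabolically active cells were measured by CellTiter-Glo luminescence. Final concentrations spanned up to 46 µM (MIPE, 11-point) or 0.59 nM-46 µM (NPC, 8-point) in primary screens, 11-point in follow-ups.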

Assay [3] in a line: qHTS of pediatric cancer cell lines to identify multiple opportunities for drug repurposing: Primary screen for Rh41 cells (AID 1347108). Also: nearly all actives have a fitted effect of over 70% in size. Also: potency is read from the fitted curve at half-maximal effect. The procedure, abridged:
(§2)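 Following a 5-hour attachment period, cells at 500-1,000/well received compounds and were cultured for 48 hours. CellTiter-Glo was added and luminescence read to estimate viable, metabolically active cells.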

Assay [4] can be described thus: qHTS of pediatric cancer cell lines to identify multiple opportunities for drug repurposing: Primary screen for MG 63 (6-TG R) cells (AID 1347105). Also: nearly all actives have a fitted effect of over 50% in size. Also: potency is read from the fitted curve at half-maximal effect. The procedure, abridged: as §2
A short description of assay [5]: qHTS of pediatric cancer cell lines to identify multiple opportunities for drug repurposing: Confirmatory screen for NB1643 cells (AID 1347109). Also: nearly all actives have a fitted effect of over 45% in size. Also: potency is read from the fitted curve at half-maximal effect. The method in brief: as §1
A short description of assay [6]: qHTS of pediatric cancer cell lines to identify multiple opportunities for drug repurposing: Confirmatory screen for A673 cells (AID 1347110).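 Also: cells exposed to compound for 48 h before the viability read; nearly all actives have a fitted effect of over 65% in size.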 Also: potency is read from the fitted curve at half-maximal effect. The procedure, abridged: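 qHTS titration format: primary MIPE 0.78 nM-46 µM (11 pts), NPC 0.59 nM-46 µM; confirmation 11 pts. 48 h, CTG luminescence.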
Assay [7] can be described thus: qHTS of pediatric cancer cell lines to identify multiple opportunities for drug repurposing: Confirmatory screen for SK-N-MC cells (AID 1347111).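 Also: potency is read from the fitted curve at half-maximal effect; cells exposed to compound for 48 h before the readout; nearly all actives have a fitted effect of over 70% in size.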 The procedure, abridged:
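Seed 500-1,000 cells/well; rest 5 h at 37 degrees C. Pin-transfer compounds, 11-point titration. Incubate 48 h. Add CellTiter-Glo, 15 min RT, read luminescence.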

Assay [8] is described as follows: qHTS of pediatric cancer cell lines to identify multiple opportunities for drug repurposing: Confirmatory screen for BT-12 cells (AID 1347112). Also: nearly all actives have a fitted effect of over 55% in size. Also: potency is read from the fitted curve at half-maximal effect. The method in brief: as §1
A short description of assay [9]: qHTS of pediatric cancer cell lines to identify multiple opportunities for drug repurposing: Confirmatory screen for LAN-5 cells (AID 1347113). Also: nearly all actives have a fitted effect of over 65% in size. Also: potency is read from the fitted curve at half-maximal effect. The procedure, abridged:
as §1

The nature of assay [10]: qHTS of pediatric cancer cell lines to identify multiple opportunities for drug repurposing: Confirmatory screen for SJ-GBM2 cells (AID 1347116). Also: potency is read from the fitted curve at half-maximal effect; nearly all actives have a fitted effect of over 60% in size. The procedure, abridged: (§3)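 Viability measured as metabolically active cells via CellTiter-Glo luminescence following 48 hours of compound exposure, 11-point dilutions in confirmatory testing. 500-1,000 cells/well plated 5 hours before dosing; controls were DMSO and 2.3 µM bortezomib.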

A short description of assay [11]: qHTS of pediatric cancer cell lines to identify multiple opportunities for drug repurposing: Confirmatory screen for BT-37 cells (AID 1347117). Also: nearly all actives have a fitted effect of over 55% in size. Also: potency is read from the fitted curve at half-maximal effect. The method in brief:
as §1

Assay [12] in a line: qHTS of pediatric cancer cell lines to identify multiple opportunities for drug repurposing: Confirmatory screen for TC32 cells (AID 1347118).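 Also: potency is read from the fitted curve at half-maximal effect; cells exposed to compound for 48 h before the read; nearly all actives have a fitted effect of over 65% in size.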 The procedure, abridged: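 TC32 cells, 500-1,000/well in growth medium, compound-treated 48 h at 37 °C; viability from CellTiter-Glo luminescence. Primary screen: MIPE 11-point (0.78 nM–46 µM final), NPC 8-point (0.59 nM–46 µM final); confirmatory at 11-point dilutions.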

Assay [13] is described as follows: qHTS of pediatric cancer cell lines to identify multiple opportunities for drug repurposing: Confirmatory screen for control Hh wild type fibroblast cells (AID 1347121). Also: nearly all actives have a fitted effect of over 70% in size. The procedure, abridged:
as §1

A short description of assay [14]: qHTS of pediatric cancer cell lines to identify multiple opportunities for drug repurposing: Confirmatory screen for U-2 OS cells (AID 1347122). Also: nearly all actives have a fitted effect of over 65% in size. Also: potency is read from the fitted curve at half-maximal effect. The procedure, abridged: as §1
Assay [15] is described as follows: qHTS of pediatric cancer cell lines to identify multiple opportunities for drug repurposing: Confirmatory screen for Rh41 cells (AID 1347123).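 Also: potency is read from the fitted curve at half-maximal effect; 48 h compound exposure; nearly all actives have a fitted effect of over 60% in size.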 The method in brief:
as §1

A short description of assay [16]: qHTS of pediatric cancer cell lines to identify multiple opportunities for drug repurposing: Confirmatory screen for RD cells (AID 1347124). Also: potency is read from the fitted curve at half-maximal effect. The method in brief:
as §1

The nature of assay [17]: qHTS of pediatric cancer cell lines to identify multiple opportunities for drug repurposing: Confirmatory screen for Rh18 cells (AID 1347125). Also: nearly all actives have a fitted effect of over 55% in size. Also: potency is read from the fitted curve at half-maximal effect. The method in brief: as §1
Assay [18] is described as follows: qHTS of pediatric cancer cell lines to identify multiple opportunities for drug repurposing: Confirmatory screen for Rh30 cells (AID 1347126). Also: nearly all actives have a fitted effect of over 55% in size. Also: potency is read from the fitted curve at half-maximal effect. The method in brief:
as §1

Assay [19] is described as follows: qHTS of pediatric cancer cell lines to identify multiple opportunities for drug repurposing: Confirmatory screen for DAOY cells (AID 1347114). Also: nearly all actives have a fitted effect of over 65% in size. Also: potency is read from the fitted curve at half-maximal effect. The method in brief:
as §3

A short description of assay [20]: qHTS of pediatric cancer cell lines to identify multiple opportunities for drug repurposing: Confirmatory screen for NB-EBc1 cells (AID 1347115).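 Also: cells exposed to compound for 48 h before the viability read; nearly all actives have a fitted effect of over 45% in size.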 Also: potency is read from the fitted curve at half-maximal effect. The procedure, abridged: as §1

Records with an inconclusive call do not appear. Calls of active or inactive are those of the source. Calls follow the shape of the dose curve; as a rule, active = well fitted curve in the direction sought with a large enough effect; inconclusive = small, poorly fitted or top-dose-only effect, or another doubt; inactive = no such curve, though single readings can be large; an effect the other way counts as inactive or inconclusive.

With `COP(=O)(OC)OC(c1ccc(Cl)cc1)P(=O)(OC)OC` (stereo not given), the Potency result in assay [1], in assay [2] and in assay [3] was “inactive” in each case.
Consider `CCOC(=O)C(C#N)=C(c1ccccc1)c1ccccc1`, for which the Potency entry in assay [1], in [2] and in assay [3] was “inactive” throughout.
As to `O=[N+]([O-])c1ccc(/C=N\O)o1`, the Potency result in [4], in [1], in assay [2], in assay [3], in assay [5] and in assay [6] was “inactive” in each case. Besides, the Potency result in assay [8], in [9], in assay [11], in assay [13] and in [17] was “inactive” each time. The Potency in assay [7] is 5850 nM (active); in [10], 928 nM (active); in assay [12] it was 3290 nM (active); in assay [14], 4140 nM (active); in assay [15], 5850 nM (active); in assay [16], 414 nM (active). For the same compound, the Potency in assay [18] is 1170 nM (active).
On to `CC[C@]12CCCN3CCc4c(n(c5ccccc45)C(=O)C1)[C@@H]32`, for which the Potency result in [1] was “inactive”.
For the compound `CCN(CC)CCNc1ccc(CO)c2sc3ccccc3c(=O)c12`, the Potency in [1] was 18800 nM (active). Further, the Potency result in assay [2] was “inactive”.
Turning to `CC(=O)Nc1ccc(CC(=O)O)cc1`, the Potency entry in assay [1], in assay [2] and in assay [3] was “inactive” in each case.
`CCOC(=O)[C@@](C)(N)Cc1ccc(O)c(O)c1`: in assay [1], the Potency entry was “inactive”.
For `CCCCCCCCCCCCSCCOCCO`, the Potency result in [1], in assay [2] and in assay [3] was “inactive” in each case.
With `C[C@H]1O[C@@H](O[C@H]2CC[C@@]3(C)[C@H](CC[C@@H]4[C@@H]3C[C@@H](O)[C@]3(C)[C@@H](C5=CC(=O)OC5)CC[C@]43O)C2)C[C@H](O)[C@@H]1O[C@H]1C[C@H](O)[C@H](O[C@H]2C[C@H](O)[C@H](O[C@@H]3O[C@H](CO)[C@@H](O)[C@H](O)[C@H]3O)[C@@H](C)O2)[C@@H](C)O1`, the Potency in [4] was 84.1 nM (active); in assay [1], 75 nM (active); in assay [5], 414 nM (active); in [6], 737 nM (active); in assay [7], 414 nM (active); in assay [8] it was 293 nM (active). The Potency in assay [9] is 414 nM (active); in assay [19], 117 nM (active); in [20] it was 369 nM (active); in assay [10], 465 nM (active); in [11], 185 nM (active); in assay [12] it was 233 nM (active). For the same compound, the Potency in assay [14] is 293 nM (active); in [15], 147 nM (active); in assay [18], 414 nM (active). In addition, the Potency result in [2] is “inactive”.
Turning to `C#C[C@]1(O)CC[C@H]2[C@@H]3CCC4=Cc5oncc5C[C@]4(C)[C@H]3CC[C@@]21C`, the Potency result in [1], in [2] and in assay [3] was “inactive” in each case.
As for `CC1CCc2c(N3CCC(O)CC3)c(F)cc3c(=O)c(C(=O)O)cn1c23` (stereo not given), the Potency entry in [4], in assay [1], in assay [2], in assay [3], in assay [9] and in assay [20] was “inactive” throughout. Also, the Potency result in assay [13], in assay [14], in assay [16] and in assay [18] was “inactive” throughout. The Potency in [15] was 18500 nM (active).
Turning to `CN(C)C(=O)Nc1ccc(Cl)c(Cl)c1`, the Potency result in assay [4], in [1], in assay [2], in [3], in assay [6] and in [19] was “inactive” each time. Moreover, the Potency result in assay [16] is “inactive”. Moreover, the Potency in assay [20] was 23300 nM (active).
On to `CC1(C)OC[C@@H]2O[C@@]3(C(=O)O)OC(C)(C)O[C@H]3[C@@H]2O1`, for which the Potency entry in assay [1], in assay [2] and in assay [3] was “inactive” in each case.
Regarding `CO[C@H]1C=CO[C@@]2(C)Oc3c(C)c(O)c4c(O)c(c(/C=N/N5CCN(C)CC5)c(O)c4c3C2=O)NC(=O)/C(C)=C\C=C[C@H](C)[C@H](O)[C@@H](C)[C@@H](O)[C@@H](C)[C@H](OC(C)=O)[C@@H]1C`, the Potency result in assay [4], in assay [2] and in assay [3] was “inactive” in each case.
Turning to `COc1ccc(C(Cl)=C(c2ccc(OC)cc2)c2ccc(OC)cc2)cc1`, the Potency entry in assay [1], in assay [2] and in [3] was “inactive” in each case.
In the case of `CN1CCC[C@@H]1CCO[C@](C)(c1ccccc1)c1ccc(Cl)cc1`, the Potency result in [1] and in assay [2] was “inactive” each time.
As for `C[C@@]12C(=O)OC(=O)[C@]1(C)C1CCC2O1`, the Potency in assay [4] is 1680 nM (active); in [3], 2660 nM (active); in assay [5] it was 2930 nM (active); in assay [6], 7370 nM (active); in assay [7] it was 3290 nM (active); in [8] it was 8270 nM (active). The Potency in [9] was 2930 nM (active); in assay [19], 2930 nM (active); in assay [20], 5220 nM (active); in [10], 8270 nM (active); in assay [11] it was 2080 nM (active); in assay [12], 3290 nM (active). Moreover, the Potency is 2930 nM (active) in assay [14]; 2080 nM (active) in assay [15]; 6570 nM (active) in assay [16]; 3290 nM (active) in [17]; 3690 nM (active) in [18].
As for `CC(=O)O[C@]1(C(C)=O)CC[C@H]2[C@@H]3C=C(Cl)C4=CC(=O)CC[C@]4(C)[C@H]3CC[C@@]21C`, the Potency result in assay [1] and in [2] was “inactive” in each case.
In the case of `O=C(N/N=C/c1ccc([N+](=O)[O-])o1)c1ccc(O)cc1`, the Potency result in assay [1] and in assay [2] was “inactive” throughout.
Regarding `O[C@@H](c1cc(C(F)(F)F)nc2c(C(F)(F)F)cccc12)[C@H]1CCCCN1`, the Potency result in [1] is “inactive”.
Turning to `CCOC(=O)[C@H](CCc1ccccc1)N[C@@H](C)C(=O)N1[C@H](C(=O)O)C[C@@H]2CCC[C@@H]21`, the Potency entry in assay [1], in [2] and in [3] was “inactive” each time.
For `O=C(O)CCc1nc2ccccc2[nH]1`, the Potency entry in assay [1], in [2] and in assay [3] was “inactive” in each case.
Turning to `O=C(Nc1ncc([N+](=O)[O-])s1)c1cccs1`, the Potency result in [1] is “inactive”.
As to `CCCCCCCCCCCCCCC[C@H](O)[C@@H](N)CO`, the Potency result in assay [1], in assay [2] and in assay [3] was “inactive” each time.
